Screening results deposited in PubChem BioAssay by National Center for Advancing Translational Sciences (NCATS).
The list is not random: actives were taken first. Their share in the collection is about 3.4%.
Luciferase inh – qHTS Assay for Inhibitors of Firefly Luciferase | Luciferin 4-monooxygenase (Photinus pyralis), P08659 | purified firefly luciferase, luminescence, 8 min | Potency, µM (doses to about 57.1 µM), inactives show at the top dose activity change, negative = inhibition, most hits filed as inhibitors | 2.2% of 72,000 active | AID 411, 2009; active = well fitted inhibition curve with a large enough effect; inconclusive = small, poorly fitted or top-dose-only effect; note: % is set by controls: 0 for no effect and ±100 for the full control effect; nearly all actives have a fitted effect of over 40% in size
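qHTS concentration-response profiling: light output of P. pyralis luciferase with luciferin and 10 uM ATP, imidazole buffer pH 7.2. Read by luminescence after 8-min room-temperature incubation.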
Bst PK mod – Pyruvate Kinase; AID 361, 2006; 1.2% of 51,000 active; Potency, µM; purified pyruvate kinase, luminescence ATP production; ribose 5-phosphate activator present at AC10; in the data active = potency below about 11 µM; inconclusive = mostly about 12 µM to 25 µM;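 the screen sought inhibitors and activators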;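 note: scaled between full activation by ribose 5 phosphate and full inhibition by luteolin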
GBA mod – Glucocerebrosidase | Lysosomal acid glucosylceramidase (Homo sapiens), P04062 | purified enzyme, resorufin glucoside fluorescence (screen aimed at inhibitors), 20 min | Potency, µM | 1.1% of 48,000 active | AID 360, 2006; in the data active = potency below about 15 µM; inconclusive = mostly about 16 µM to 33 µM;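 note: the screen sought inhibitors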
Target sequence (P04062 whole entry, looked up): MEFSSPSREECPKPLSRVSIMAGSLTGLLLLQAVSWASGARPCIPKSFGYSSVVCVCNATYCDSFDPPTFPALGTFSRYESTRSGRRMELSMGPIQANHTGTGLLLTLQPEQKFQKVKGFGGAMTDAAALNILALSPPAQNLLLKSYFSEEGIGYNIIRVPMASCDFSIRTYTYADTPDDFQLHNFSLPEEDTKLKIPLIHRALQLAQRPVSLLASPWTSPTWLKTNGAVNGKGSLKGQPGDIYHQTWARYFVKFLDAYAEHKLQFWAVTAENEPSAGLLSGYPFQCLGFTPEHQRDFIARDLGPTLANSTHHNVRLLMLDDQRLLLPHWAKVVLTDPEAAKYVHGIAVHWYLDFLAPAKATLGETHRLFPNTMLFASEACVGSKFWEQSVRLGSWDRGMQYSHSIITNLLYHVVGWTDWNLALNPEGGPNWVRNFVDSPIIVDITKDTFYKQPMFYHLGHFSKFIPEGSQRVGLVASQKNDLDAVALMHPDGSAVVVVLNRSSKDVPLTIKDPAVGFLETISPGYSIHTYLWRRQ
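Normal human glucocerebrosidase (0.2 nM final) was assayed with resorufin β-D-glucopyranoside (30 uM final) in 50mM citric acid/KH2PO4, 10mM sodium taurocholate, 0.01% tween-20, pH 5.9. Compounds were titrated; fluorescence (Ex 548, Em 600) read after 20 min at RT.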
Numbers without * were called inactive; i = inactive; u = inconclusive; x = no result given; [ ] = remark or other dose. Potency is the fitted concentration of half-maximal effect.

SMILES	Luciferase inh	Bst PK mod	GBA mod
Cn1nnc(NC(=O)c2cccc(F)c2)n1	-1.3%	>57	>76.9
CCNc1ncc2nc(-c3cc(F)cc(F)c3)c(=O)n(Cc3cccs3)c2n1	1.2%[11.4 µM]	x	x
CN(C(=O)COC(=O)C1CCN(S(=O)(=O)c2cccs2)CC1)C1CCS(=O)(=O)C1 (configuration not stated)	2.1%	>57	>76.9
c1cncc(-c2cc(-c3cc(-c4cccnc4)n[nH]3)[nH]n2)c1	3.1%[11.4 µM]	x	x
CCOc1ccccc1NC(=O)c1ccccc1-c1nc(-c2ccccc2OC)no1	25.1µM*	x	>76.9
CCN1CCN(c2cc(C)c3cc(NC(=O)c4ccc(Br)o4)ccc3n2)CC1	-3.7%	>57	5.06*
O=C(O)c1ccncc1.O=C(O)c1ccncc1.[Cl][Pt]([Cl])([Cl])[Cl]	-4.3%[11.4 µM]	x	x
O=C1[C@@H]2[C@@H](C(=O)N1c1ccc(OCc3ccccc3)cc1)[C@@H]1c3ccccc3[C@@H]2[n+]2ccccc21	1.3%[11.4 µM]	x	x
Oc1ccc(-c2[nH]ncc2-c2ccc(Cl)cc2)c(O)c1	2.1%	>57	x
COc1cccc(-c2nccc(N(C)Cc3ccco3)n2)c1	-9.9%[2.29 µM]	x	x
COc1cccc2[nH]c(-c3ccccn3)nc12	3.16µM*	x	x
COc1ccc(Cc2ccc3[nH]c(=O)cc(C)c3c2)cc1S(=O)(=O)O	3.9%[11.4 µM]	x	x
COc1ccc(N2CCN(C(=O)c3ccc(C)c(Cl)c3)CC2)cc1	1.0%	6.38*	>76.9
Cc1ccc(-c2noc(CN3CCN(c4ccccc4F)CC3)n2)cc1	5.4%	x	x
c1ccc2c3c([nH]c2c1)-c1[nH]ncc1CC3	-5.2%	3.14*	>76.9
Cc1cc(C(=O)COC(=O)C2COc3ccccc3O2)c(C)n1CC1CCCO1 (configuration not stated)	15.8µM*	i	>76.9
Cc1ccc2cc3cc(C(=O)N4CCCCC4C)oc3nc2c1 (configuration not stated)	12.6µM*	u	>76.9
O=S(=O)(c1ccccc1)N1CCC[C@@]2(CCN(C(c3ccccc3)c3ccccc3)C2)C1	-0.5%[11.4 µM]	x	x
NC(=O)CSc1nc2sc3c(c2c2ncnn12)CCCC3	-1.5%	1.3*	>76.9
Cc1nc2ccc(NC(=O)Cc3cccs3)cc2s1	25.1µM*	x	>76.9
COc1cc(C(=O)Nc2ccccn2)cc(OC)c1OC	1.1%[25.5 µM]	>25.6	x
O=C(Cc1cccs1)Nc1nc2c(s1)CCCC2	-22.7%	>57	>76.9
O=S(=O)(c1ccc2c(c1)OCCO2)N1CCN(c2nc3ccccc3s2)CC1	0.1%	>57	>76.9
CCN1C(=O)[C@@H]2[C@H]3C(=CC[C@@H]2C1=O)C1(OCCCO1)[C@H]1O[C@@H]1[C@H]3O	-2.0%[11.4 µM]	x	x
CCN(CC)CCCOc1nc(C)nc2c1oc1ccccc12	1.2%	>57	>76.9
SMILES	Luciferase inh	Bst PK mod	GBA mod
Cc1ccc(-c2nc3ccccc3c(=O)n2CCN2CCOCC2)cc1	1.8%	>57	>76.9
CCN1CCN(c2cc(C)c3cc(NC(=O)c4ccncc4)ccc3n2)CC1	0.0%	x	x
Cc1cc(N2CCCCC2)n2ncc(-c3ccc(Cl)cc3)c2n1	12.6µM*	i	u
CCOc1ccc(C2C=C(c3ccc(C)cc3)Nc3nnnn32)cc1 (configuration not stated)	1.4%	>57	i
Cc1ccc2nc(-c3cccc(S(=O)(=O)N(C)C)c3)cn2c1	12.6µM*	i	>76.9
COc1cccc(Nc2nc(-c3sc(N)nc3C)cs2)c1	-20.7%	i	i
COCC(=O)N1CCC2(CC1)CCN(C(c1ccccc1)c1ccccc1)CC2	-0.1%[11.4 µM]	x	x
COCCn1c(=O)c(-c2cccs2)nc2cnc(OC)nc21	1.1%[11.4 µM]	x	x
Cc1ccc(Cn2c(=N)n(CC(O)c3ccco3)c3ccccc32)cc1 (configuration not stated)	-15.6%	>57	10.2*
CC(=O)OC[C@@H]1O[C@H](C/C=N\OC[C@@H](O)COCc2ccco2)C=C[C@@H]1OC(C)=O	0.2%[11.4 µM]	x	x
O=C(c1ccco1)[C@@H]1[C@@H]2C(=O)N(c3ccc(F)cc3)C(=O)[C@@H]2C2c3ccccc3C=CN21 (some centres not stated)	-3.4%	>57	>76.9
O=C(NCCc1nc2ccccc2[nH]1)c1ccc(F)cc1	0.2%	>57	u
N#CC1=C(N)N(c2ccccc2)C2=C(C(=O)CCC2)C1c1cccs1 (configuration not stated)	-5.5%	>57	12.9*
COc1ccc(C2C(C(=O)NCCN3CCOCC3)c3ccccc3C(=O)N2C2CCCCC2)cc1 (configuration not stated)	0.5%	>57	13.9*
NC(=O)c1c(NC(=O)c2cccs2)sc2c1CCCCCC2	7.94µM*	x	x
COc1ccc(-c2nc(N)ncc2-c2csc(C)n2)c(O)c1	1.6%	>57	>76.9
COCCNC(=O)c1ccccc1-c1nc(-c2ccccc2OC)no1	-10.2%	>57	>76.9
CC(C)(C)N1C(=O)[C@H]2[C@H]3[C@H](O)[C@H](O)C/C(=N/OC[C@@H](O)COCc4ccco4)[C@H]3CC[C@@H]2C1=O	1.8%[11.4 µM]	x	x
O=C1C(=O)N(Cc2ccc(Cl)c(Cl)c2)c2ccccc21	0.9%	x	x
CCOC(=O)CCN1C(=O)[C@H]2[C@H]3[C@H](O)[C@H](O)C/C(=N/NC(=O)OCc4ccccc4)[C@@H]3CC[C@@H]2C1=O	2.7%[11.4 µM]	x	x
N#Cc1c(NC(=O)CCC(=O)O)ccc2ccccc12	3.3%[11.4 µM]	x	x
COc1ccc(CNc2nc(-c3ccccc3CN(C)C)nc3ccccc23)c(OC)c1	-9.5%[2.29 µM]	x	x
N=c1c2c3c(sc2ncn1CCN1CCOCC1)CCCCC3	-3.9%	>57	u
O=c1c2c(nc3c(-c4ccccc4)c[nH]n13)CCCC2	-0.1%	x	x
COc1ccc(-c2nc(N)nc(C)c2Oc2ccccc2Br)c(O)c1	-1.2%	1.86*	>76.9
SMILES	Luciferase inh	Bst PK mod	GBA mod
Brc1ccc(-c2nc(-c3ccccc3)no2)o1	12.6µM*	i	u
O=C1[C@@H]2[C@@H]3C=C[C@H]([C@@H]2C(=O)N1CN1CCSCC1)[C@@H]1[C@@H]2C(=O)N(CN4CCSCC4)C(=O)[C@@H]2[C@H]31	2.3%[11.4 µM]	x	x
O=C(Nc1ccc(Br)c2cccnc12)c1ccc(Cn2cc(Cl)cn2)o1	0.1%	>57	9.25*
N#Cc1cccc(-c2nc(NCc3cccnc3)c3ccccc3n2)c1	2.0%[2.29 µM]	x	x
Cc1nc(N)sc1-c1csc(N(C)c2ccc(O)cc2)n1	12.6µM*	i	x
Cc1cccc(Nc2nc(N)nc(CN3CCN(c4ccccc4F)CC3)n2)c1	0.2%	>57	1.43*
O=C1NC(=O)[C@@H]2C3c4ccccc4C=CN3[C@H](C(=O)c3cccs3)[C@H]12 (some centres not stated)	25.1µM*	6.21*	>76.9
COC(=O)c1c(C(=O)OC)n(CCCN)c2ccc(C)cc12	-33.3%	>57	u
Brc1ccc(-c2nc(-c3cccnc3)no2)o1	-20.1%	x	>76.9
O=C1c2ccccc2NC(c2ccccn2)N1c1ccc(Cl)cc1 (configuration not stated)	-5.3%	>57	>76.9
